SMILES strings stand for the structures. Square brackets hold non-standard residues; d marks the D form. Peptide text beside a SMILES is read from it. Orn = NCCC[C@H](N)C(=O)O

A short description of this assay: qHTS profiling of inhibitors of Plasmodium falciparum (DD2) proliferation (acoustic dispense). Particulars: P. falciparum Dd2 in erythrocytes, SYBR Green DNA, 72 h; at 49.8 µM (top of the series) unless noted. The text has this: Plasmodium falciparum is a virulent malarial parasite that kills 1-2 million people worldwide each year. Transmitted by mosquitoes, the sporozoite form of the parasite enters the blood stream to infect hepatocytes, where they become merozoites that infect red blood cells (erythrocytes). Within erythrocytes, merozoites begin a […] cycle of growth and division, after which the parasite is released to infect new red blood cells. Gametocytes, which form within erythrocytes as well, circulate in the bloodstream and are ingested by the mosquito, thereby completing the life cycle. To profile malarial isolates for differential chemical responses and to identify inhibitors of malarial growth, an assay that measures P. falciparum growth and replication within erythrocytes was employed. This assay uses a DNA binding fluorescent dye (SYBR Green) to detect parasite DNA following cell lysis. Because mature erythrocytes lack DNA, only Plasmodium-derived DNA is detected.
The SYBR Green viability assay was adapted from a method described previously (Plouffe et al., 2008). For screening 3 ul culture medium was dispensed into 1536 well black clear bottom plates (Aurora Biotechnologies) using a Multidrop Combi (Thermo Fisher Scientific Inc.), 23 nL of compounds in DMSO were added by an acoustic dispenser (EDC Biosystems), and 5 ul of erythrocytes infected with P. falciparum (0.3% parasitemia, 2.5% hematocrit final concentration) were added. The plates were incubated at 37 C in a humidified incubator in 5% CO2 for 72 h, and 2 ul lysis buffer (20 mM Tris HCl, 10 mM EDTA, 0.16% saponin, 1.6% triton X, 10X SYBR Green I supplied as 10,000X […] by Invitrogen) was added to each well. The plates were mixed for 25 sec with gentle shaking and incubated overnight at room temperature in the dark. The following morning, fluorescence intensity at 485(14) nm excitation and 535(25) nm emission wavelengths was measured on an EnVision (Perkin Elmer) plate reader. Plate reads were normalized relative to the control inhibitor (0.29 uM artemisinin) and vehicle (DMSO) wells present on each plate and then corrected by an algorithm using vehicle-only control plates at the beginning and end of the compound plate stack.
(qHTS replaces the single test concentration by a dilution series.)
`COc1ccc(-c2ccc3ncc4c(c3c2)n(-c2ccc(N3CCNCC3)c(C(F)(F)F)c2)c(=O)n4C)cn1`: the parasite growth, lower = inhibition was determined as 2.81%. Regarding `CCCC[C@@H]1C[C@@H](C(=O)NC([C@H](C)Cl)[C@H]2O[C@H](S)[C@H](O)[C@@H](O)[C@@H]2O)N(C)C1` (stereo not given in full), the parasite growth, lower = inhibition amounted to 20.5%. On to `FC(F)c1nc2ccccc2n1-c1nc(N2CCOCC2)nc(N2CCOCC2)n1`, for which the parasite growth, lower = inhibition was determined as 0.937%. As for `COc1ncc(-c2ccc3nccc(-c4ccnnc4)c3c2)cc1NS(=O)(=O)c1ccc(F)cc1F`, the figure is -0.286%; as for `C[C@@H](Oc1ccc2[nH]nc(C=Cc3cnn(CCO)c3)c2c1)c1c(Cl)cncc1Cl`, 1.14%. As for `CCC(=O)N1CCN(c2ccc(-n3c(=O)ccc4cnc5ccc(-c6cnc7ccccc7c6)cc5c43)cc2C(F)(F)F)CC1`, the parasite growth, lower = inhibition was 3.68%. Take `Cc1cn[nH]c1`: the parasite growth, lower = inhibition turned out to be 23.6%. Turning to `COc1cc(C)c2c(Oc3cccc(C(F)(F)F)c3)c(OC)cc(NCCCC(C)N)c2n1` (stereo not given), the parasite growth, lower = inhibition is -0.465%. `Cc1[nH]c2ccccc2c1CCNCc1ccc(C=CC(=O)NO)cc1`: the parasite growth, lower = inhibition is -0.777%. For `CCC[C@H](Nc1nc(-c2ccc(NC(=O)NCC)c(OC)c2)ncc1C)c1cccnc1` the value was 1.45%; for `CO[C@H]1C=CC=C(C)C(=O)NC2=CC(=O)C(NCCN(C)C)=C(C[C@@H](C)C[C@H](OC)[C@@H](O)[C@@H](C)C=C(C)[C@@H]1OC(N)=O)C2=O`, -1.01%.

In the case of `CC(C)C[C@@H]1NC(=O)[C@H](CCCN)NC(=O)[C@H](C(C)C)NC(=O)[C@@H]2CCCN2C(=O)[C@@H](Cc2ccccc2)NC(=O)[C@H](CC(C)C)NC(=O)[C@H](CCCN)NC(=O)[C@H](C(C)C)NC(=O)[C@@H]2CCCN2C(=O)[C@@H](Cc2ccccc2)NC1=O` (cyclo(V[Orn]L[dF]PV[Orn]L[dF]P)), the parasite growth, lower = inhibition was found to be 0.52%. As to `O=C1NC(=O)C(=Cc2ccc3nccc(-c4ccncc4)c3c2)S1`, the parasite growth, lower = inhibition was 0.455%. For `O=C(Nc1ccc([N+](=O)[O-])cc1Cl)c1cc(Cl)ccc1O` the value was 87.9%; for `C[C@H]1[C@@H](OC(=O)CCC(=O)O)O[C@@H]2O[C@@]3(C)CC[C@@H]4[C@H](C)CC[C@@H]1[C@@]24OO3`, -0.775%; for `Cc1cnc(Nc2ccc(CN3CCOCC3)cc2)nc1Nc1cccc(S(=O)(=O)NC(C)(C)C)c1`, 0.192%.

Take `COc1cc([C@@H]2c3cc4c(cc3[C@@H](O[C@@H]3O[C@@H]5CO[C@@H](c6cccs6)O[C@@H]5[C@H](O)[C@@H]3O)[C@H]3COC(=O)[C@H]23)OCO4)cc(OC)c1O`: the parasite growth, lower = inhibition was -0.345%.

For the compound `O=C1c2c(O)ccc(O)c2C(=O)c2c(NCCNCCO)ccc(NCCNCCO)c21`, the parasite growth, lower = inhibition is -3.56%.

As for `COC1=C2C[C@@H](C)C[C@H](OC)[C@@H](O)[C@@H](C)C=C(C)[C@H](OC(N)=O)[C@@H](OC)C=CC=C(C)C(=O)NC(=CC1=O)C2=O`, the parasite growth, lower = inhibition is -0.39%.

In the case of `CO[C@H]1O[C@@H]2O[C@@]3(C)CC[C@@H]4[C@@H](C)CC[C@@H]([C@H]1C)[C@@]24OO3`, the parasite growth, lower = inhibition was -0.475%. Turning to `CCC(C=C[C@@H]1OC(=O)C=C[C@H]1C)=C[C@H](C)CC=CC(C)=C[C@@H](C)C(=O)[C@@H](C)[C@H](O)[C@@H](C)CC(C)=CC(=O)O`, the parasite growth, lower = inhibition worked out at 97.6% [at 1.88 µM]. Regarding `CC[C@]1(O)C[C@H]2CN(CCC3=c4ccccc4=N[C]3[C@@](C(=O)OC)(c3cc4c(cc3OC)N(C)[C@H]3[C@@](O)(C(N)=O)[C@H](O)[C@]5(CC)C=CCN6CC[C@]43[C@@H]65)C2)C1`, the parasite growth, lower = inhibition turned out to be 3.44%.

Take `Cn1c2ccccc2c2c3c(c4c5ccccc5n(CCC#N)c4c21)CNC3=O`: the parasite growth, lower = inhibition was found to be 70.2%.

Regarding `Cc1cn(-c2cc(NC(=O)c3ccc(C)c(Nc4nccc(-c5cccnc5)n4)c3)cc(C(F)(F)F)c2)cn1`, the parasite growth, lower = inhibition was found to be 7.6%. `Nc1cccc(-c2csc(NC(=O)CCCCCCC(=O)NO)n2)c1`: the parasite growth, lower = inhibition is -0.461%. As to `C=CCNc1c(O)cc2c(O)c1C[C@@H](C)C[C@H](OC)[C@@H](O)[C@@H](C)C=C(C)[C@H](OC(N)=O)[C@@H](OC)C=CC=C(C)C(=O)N2`, the parasite growth, lower = inhibition is -0.701%. With `CN(C)c1ccc(C(=C2C=CC(=[N+](C)C)C=C2)c2ccc(N(C)C)cc2)cc1`, the parasite growth, lower = inhibition is 96.3%.

For `COc1ccc(-c2cc3c(C)nc(N)nc3n(C3CCC(OCCO)CC3)c2=O)cn1` (stereo not given), the parasite growth, lower = inhibition was -0.346%. For `C=C[C@@H]1CN2CCC1C[C@@H]2C(O)c1ccnc2ccc(OC)cc12` (stereo not given in full) the value was 1.83%; for `CC[C@H]1CN2CCc3cc(OC)c(OC)cc3[C@H]2C[C@@H]1C[C@@H]1NCCc2cc(OC)c(OC)cc21`, 0.111%. For `CN(C)c1ccc2nc3ccc(=[N+](C)C)cc-3sc2c1`, the parasite growth, lower = inhibition came to 11.8%. As to `Cn1cnc(=N)c2[nH]cnc21`, the parasite growth, lower = inhibition was determined as 0.26%. On to `CO[C@@H]1C(N(C)C(=O)c2ccccc2)C[C@H]2O[C@]1(C)n1c3ccccc3c3c4c(c5c6ccccc6n2c5c31)C(=O)NC4=O` (stereo not given in full), for which the parasite growth, lower = inhibition was 10.1%. For `CC[C@H]1OC(=O)[C@H](C)[C@@H](O[C@H]2C[C@@](C)(OC)[C@@H](O)[C@H](C)O2)[C@H](C)[C@@H](O[C@@H]2O[C@H](C)C[C@H](N(C)C)[C@@H]2O)[C@](C)(O)C[C@@H](C)CN(C)[C@H](C)[C@@H](O)[C@]1(C)O` the value was 9.84%; for `COCCn1c2c([n+](Cc3cnccn3)c1C)C(=O)c1ccccc1C2=O`, -0.378%; for `O=C1C(=O)c2ccccc2C(O)=C1C1CCC(c2ccc(Cl)cc2)CC1` (stereo not given), 3.04%. As for `CCc1nc(N)nc(N)c1-c1ccc(Cl)cc1`, the figure is 79.6%; as for `CC(C)[C@H](C(=O)Nc1ccc(C(=O)NO)cc1)c1ccccc1`, 0.408%. As to `CCCCCCCCCCOc1cc2c(=O)c(C(=O)OCC)c[nH]c2cc1OCC`, the parasite growth, lower = inhibition came to 1.27%.

With `CO[C@H]1C=CO[C@@]2(C)Oc3c(C)c(O)c4c(O)c(c(C=NN5CCN(C)CC5)c(O)c4c3C2=O)NC(=O)C(C)=CC=C[C@H](C)[C@H](O)[C@@H](C)[C@@H](O)[C@@H](C)[C@H](OC(C)=O)[C@H]1C`, the parasite growth, lower = inhibition is -0.189% [at 16.5 µM].

The values above are taken from PubChem BioAssay AID743365 (National Center for Advancing Translational Sciences (NCATS), 2014).
